# From the supplement of paper PMC9694430
# How the values were obtained:
# Assay in all cases: thermal shift delta Tm vs DMSO control; higher = stronger stabilization (binding)
# Conditions in all cases: 12.5 µM; protein concentration 2 µM
# LOC_OS02G45750-cb003 = system: LOC_OS02G45750-cb003
# Method in brief: (§1)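 Thermal shift values come from differential scanning fluorimetry on purified rice kinase domains made in E. coli, with melting temperatures obtained from Boltzmann fits. Samples of 19.5 μl held 2 μM kinase, 100 mM potassium phosphate pH 7.5, 150 mM NaCl, 10% glycerol, 5 × SYPRO Orange and compound in DMSO, and were heated from 25°C to 95°C at 0.05°C/s. Each shift is a triplicate mean relative to the DMSO-only protein sample.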
# LOC_OS02G54510-cb004 = system: LOC_OS02G54510-cb004
# Method in brief: as §1
# LOC_OS03G04050-cb001 = system: LOC_OS03G04050-cb001
# Method in brief: as §1
# LOC_OS03G12390-cb001 = system: LOC_OS03G12390-cb001
# Method in brief: as §1
# LOC_OS03G27990-cb004 = system: LOC_OS03G27990-cb004
# Method in brief: as §1
# LOC_OS03G50450-cb001 = system: LOC_OS03G50450-cb001
# Method in brief: as §1
# LOC_OS03G50810-cb003 = system: LOC_OS03G50810-cb003
# Method in brief: as §1
# LOC_OS04G35114-cb001 = system: LOC_OS04G35114-cb001
# Method in brief: as §1
# LOC_OS04G38480-cb003 = system: T1, LOC_OS04G38480-cb003
# T1 sequence (whole entry): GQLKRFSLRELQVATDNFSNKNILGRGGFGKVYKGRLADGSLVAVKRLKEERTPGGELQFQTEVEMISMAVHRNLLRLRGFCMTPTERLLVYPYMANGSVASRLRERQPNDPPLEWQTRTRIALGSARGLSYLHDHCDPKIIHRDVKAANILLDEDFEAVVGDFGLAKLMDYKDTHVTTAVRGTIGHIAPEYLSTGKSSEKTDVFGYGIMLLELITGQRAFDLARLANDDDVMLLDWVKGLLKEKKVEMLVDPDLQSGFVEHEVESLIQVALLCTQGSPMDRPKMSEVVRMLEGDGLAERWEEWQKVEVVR
# Method in brief: as §1
# LOC_OS04G41100-cb001 = system: T2, LOC_OS04G41100-cb001
# T2 sequence (whole entry): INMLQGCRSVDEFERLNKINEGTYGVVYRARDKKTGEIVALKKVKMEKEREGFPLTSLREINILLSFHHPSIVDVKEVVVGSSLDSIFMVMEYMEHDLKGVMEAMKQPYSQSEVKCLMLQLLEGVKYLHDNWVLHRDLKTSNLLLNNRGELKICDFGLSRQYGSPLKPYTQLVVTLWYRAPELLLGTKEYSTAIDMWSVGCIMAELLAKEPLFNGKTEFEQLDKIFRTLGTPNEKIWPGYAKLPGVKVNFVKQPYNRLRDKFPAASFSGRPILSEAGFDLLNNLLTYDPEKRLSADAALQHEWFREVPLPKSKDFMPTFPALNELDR
# Method in brief: as §1
# LOC_OS04G57630-cb004 = system: LOC_OS04G57630-cb004
# Method in brief: as §1
# LOC_OS05G07850-cb002 = system: LOC_OS05G07850-cb002
# Method in brief: as §1
# LOC_OS05G16824-cb004 = system: LOC_OS05G16824-cb004
# Method in brief: as §1
# LOC_OS05G28520-cb001 = system: LOC_OS05G28520-cb001
# Method in brief: as §1
# LOC_OS05G30820-cb001 = system: LOC_OS05G30820-cb001
# Method in brief: as §1
# LOC_OS05G43570-cb004 = system: LOC_OS05G43570-cb004
# Method in brief: as §1
# LOC_OS06G16330-cb003 = system: LOC_OS06G16330-cb003
# LOC_OS06G16330-cb003, sequence (as listed by the source): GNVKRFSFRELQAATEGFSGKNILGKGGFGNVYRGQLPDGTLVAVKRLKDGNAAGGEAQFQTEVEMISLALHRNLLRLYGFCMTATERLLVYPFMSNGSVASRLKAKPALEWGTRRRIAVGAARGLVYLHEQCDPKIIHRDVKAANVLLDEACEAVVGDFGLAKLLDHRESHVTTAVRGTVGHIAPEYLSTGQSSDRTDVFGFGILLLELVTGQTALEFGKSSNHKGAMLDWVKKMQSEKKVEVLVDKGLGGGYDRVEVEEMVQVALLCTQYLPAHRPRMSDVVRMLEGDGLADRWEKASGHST
# Method in brief: as §1
# LOC_OS06G22820-cb001 = system: T3, LOC_OS06G22820-cb001
# T3 sequence (whole entry): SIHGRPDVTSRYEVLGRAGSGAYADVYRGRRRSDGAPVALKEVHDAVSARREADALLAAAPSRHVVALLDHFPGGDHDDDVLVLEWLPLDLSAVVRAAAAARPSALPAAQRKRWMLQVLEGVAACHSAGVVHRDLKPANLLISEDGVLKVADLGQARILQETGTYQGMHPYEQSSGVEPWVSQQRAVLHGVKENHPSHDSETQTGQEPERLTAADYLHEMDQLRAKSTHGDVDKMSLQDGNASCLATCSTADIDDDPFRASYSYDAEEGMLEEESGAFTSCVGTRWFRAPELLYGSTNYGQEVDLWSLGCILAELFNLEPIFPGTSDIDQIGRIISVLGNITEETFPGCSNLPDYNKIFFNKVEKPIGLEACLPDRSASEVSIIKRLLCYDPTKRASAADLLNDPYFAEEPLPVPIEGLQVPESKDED
# Method in brief: as §1
# LOC_OS07G06570-cb004 = system: LOC_OS07G06570-cb004
# Method in brief: as §1
# LOC_OS07G07230-cb001 = system: LOC_OS07G07230-cb001
# Method in brief: as §1
# 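Also: purified Escherichia coli-expressed rice kinase domain construct.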
SMILES,thermal shift delta Tm (LOC_OS02G45750-cb003) [°C],thermal shift delta Tm (LOC_OS02G54510-cb004) [°C],thermal shift delta Tm (LOC_OS03G04050-cb001) [°C],thermal shift delta Tm (LOC_OS03G12390-cb001) [°C],thermal shift delta Tm (LOC_OS03G27990-cb004) [°C],thermal shift delta Tm (LOC_OS03G50450-cb001) [°C],thermal shift delta Tm (LOC_OS03G50810-cb003) [°C],thermal shift delta Tm (LOC_OS04G35114-cb001) [°C],thermal shift delta Tm (LOC_OS04G38480-cb003) [°C],thermal shift delta Tm (LOC_OS04G41100-cb001) [°C],thermal shift delta Tm (LOC_OS04G57630-cb004) [°C],thermal shift delta Tm (LOC_OS05G07850-cb002) [°C],thermal shift delta Tm (LOC_OS05G16824-cb004) [°C],thermal shift delta Tm (LOC_OS05G28520-cb001) [°C],thermal shift delta Tm (LOC_OS05G30820-cb001) [°C],thermal shift delta Tm (LOC_OS05G43570-cb004) [°C],thermal shift delta Tm (LOC_OS06G16330-cb003) [°C],thermal shift delta Tm (LOC_OS06G22820-cb001) [°C],thermal shift delta Tm (LOC_OS07G06570-cb004) [°C],thermal shift delta Tm (LOC_OS07G07230-cb001) [°C]
CN(C)Cc1cccc(N=C(c2ccccc2)c2c(O)[nH]c3cc(C(=O)N(C)C)ccc23)c1,4.33,0.4,0.44,0.66,1.19,0.55,2.45,5.85,0.55,0.45,0.46,5.73,3.8,-0.08,0.49,0.76,0.77,0.98,0.59,-0.37
COc1cc2ncnc(Oc3cccc(NC(=O)Nc4cc(C(C)(C)C(F)(F)F)on4)c3)c2cc1OC,0.81,1.05,0.36,0.21,0.47,0.59,0.19,0.57,0.16,0.2,0.6,2.95,-2.76,0.72,0.54,0.45,0.19,0.58,1.77,0.79
CNS(=O)(=O)C[C@H]1CC[C@H](N(C)c2[nH]cnc3nccc2-3)CC1 [Oclacitinib],3.43,0.36,0.63,1.78,1.09,1.35,1.01,1.87,0.99,0.23,0.5,7.33,-0.02,0.31,0.53,0.33,3.72,0.36,1.6,0.51
CC(C)NC[C@@H](C(=O)N1CCN(c2ncnc3c2[C@H](C)C[C@H]3O)CC1)c1ccc(Cl)cc1 [Ipatasertib (GDC-0068)],0.72,0.15,0.65,-0.37,0.47,1.15,0.45,0.7,1.01,0.07,-0.05,0.18,-3.22,0.5,0.46,0.17,-0.53,0.38,1.25,0.21
C=CC(=O)Nc1cccc(Oc2nc(Nc3ccc(N4CCN(C)CC4)cc3)ncc2Cl)c1,3.96,0.5,0.53,3.42,2.49,1.35,4.77,3.8,1.67,1.1,1.97,11.6,8.96,4.43,1.14,0.72,5.65,0.76,0.79,1.03
CN1CCN(C2CCN(C(=O)Nc3cc(Oc4ccc(NC(=O)C5(C(=O)Nc6ccc(F)cc6)CC5)c(F)c4)ccn3)CC2)CC1 [Golvatinib (E7050)],0.4,-0.38,0.26,0.04,0.36,0.52,0.33,0.27,1.71,1.78,0.73,5.87,-0.83,6.78,0.39,0.58,2.41,0.51,1.02,0.08
CN1CCC(CNc2ccc3ncc(-c4cccc(OC(F)(F)F)c4)n3n2)CC1 [SGI-1776 free base],3.47,0.36,-0.12,0.16,0.31,0.18,3.02,4.33,1.08,0.53,1.46,12,3.25,0.98,0.86,0.36,3.37,0.41,0.32,0.72
COc1cccc(-n2c(=O)[nH]c3cc(Cl)n(-c4ccc(-c5cccc(OC)c5O)cc4)c3c2=O)c1,0.85,0.06,0.3,0.12,0.42,0.22,0.35,0.59,1.27,0.29,0.32,-0.83,-0.73,0.37,0.41,0.59,-0.14,0.65,1.02,0.5
COc1ccc2c(c1)[C@]1(C[C@H]1c1ccc3c(/C=C/c4ccc(CN5C[C@@H](C)O[C@@H](C)C5)cc4)n[nH]c3c1)C(=O)N2,9.37,-0.19,0.73,0.7,0.36,0.66,4.68,4.47,4.28,0.19,7.27,12.3,9.09,0.02,-0.63,0.5,11.6,0.46,0.63,-0.28
"Cc1cc(Nc2cc(N3CCN(C)CC3)nc(Sc3ccc(NC(=O)C4CC4)cc3)n2)n[nH]1 [Tozasertib (VX-680, MK-0457)]",6.99,1.33,0.64,1.35,0.54,3.08,4.7,8.53,2.62,2.03,5.53,8.32,15.4,2.06,0.66,0.98,5.98,0.83,0.91,0.6
COc1cc2nccc(Oc3ccc(NC(=O)c4cn(C(C)C)c(=O)n(-c5ccc(F)cc5)c4=O)cc3F)c2cc1OC,1.35,0.3,0.61,0.23,0.52,0.71,1.15,0.49,3.7,0.44,0.32,11.1,2.27,0.34,-0.01,0.27,8.48,0.89,1.78,0.22
C=CC(=O)Nc1cccc(Nc2nc(Nc3ccc(Oc4ccnc(C(=O)NC)c4)cc3)ncc2F)c1,0.72,1.23,0.77,2.55,0.98,1.34,2.61,2.69,3.42,0.73,1.31,11,6.27,0.89,0.57,0.22,6.48,0.38,0.89,1.49
